Bcl-xL primary = blocks human Bcl-xL binding to Bim BH3 peptide. actives 0.7% (n = 320,000). Q07817. GST-Bcl-xL / FITC-Bim BH3 peptide fluorescence polarization. inhibition, % at 10.9 µM;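 active = inhibition above the mean of all tested compounds plus 3 SD, cutoff set per campaign, cut at about 30% in these data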;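 note: 0% = DMSO wells and 100% = unlabeled Bim-BH3 peptide competitor; inhibitors lower millipolarization by displacing the labeled peptide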
EBV gp42 block = inhibitors of Epstein-Barr virus glycoprotein 42. actives 0.42% (n = 220,000). Q1HVG2. inhibition, % (tested at 21.74 µM). AID 1085. Fluorescence polarization binding assay, mP read-out; in the data active = inhibition above about 50%
E coli Lon inh = inhibitors of E. coli Lon protease. actives 0.42% (n = 360,000). purified E. coli Lon protease, fluorescence polarization. P0A9M0. inhibition, % at 7.94 µM; in the data active = inhibition above about 13%, passing the limit was not always enough;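 note: 0% = enzyme with probe and DMSO and 100% = no enzyme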
MCL1-BIM inh = disrupts human MCL1 binding to BIM-BH3 peptide; actives 0.68% (n = 320,000); Q07820; inhibition, % at 10.9 µM; GST-MCL1 / FITC-Bim-BH3 fluorescence polarization;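 active = inhibition above the mean inhibition of all tested compounds plus 3 SD, set per campaign, cut at about 40% in these data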;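 note: 0% = DMSO wells and 100% = unlabeled Bim-BH3 peptide control; higher means more loss of mP so more displacement of Bim peptide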
GLD-1 TGE inh = GLD-1-TGE RNA interaction inhibition (C. elegans). Q17339. inhibition, % at 5.96 µM. actives 0.44% (n = 320,000). purified GLD-1 + fluorescein TGE RNA, fluorescence polarization;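 active = percent inhibition above a per-plate cutoff, the plate mean of test compounds plus 3 SD, cut at about 30% in these data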;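 note: 0% = DMSO wells with GLD-1 and probe and 100% = wells lacking GLD-1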
MEX-5 binding = C. elegans MEX-5 TCR-2 RNA binding activity; Q9XUB2; MEX-5/FITC-TCR2 RNA binding, fluorescence polarization; stronger effect = lower value; activity score (negative = inhibition of binding), % at 10 µM; actives 0.38% (n = 300,000); AID 1832;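 active = inhibition past about -25% in most replicates, and total fluorescence under double the plate's negative control median, limit read from the data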;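 note: 0% = DMSO and -100% = 5 µM competing unlabeled TCR2 RNA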
Target sequence (Q9XUB2 whole entry, looked up): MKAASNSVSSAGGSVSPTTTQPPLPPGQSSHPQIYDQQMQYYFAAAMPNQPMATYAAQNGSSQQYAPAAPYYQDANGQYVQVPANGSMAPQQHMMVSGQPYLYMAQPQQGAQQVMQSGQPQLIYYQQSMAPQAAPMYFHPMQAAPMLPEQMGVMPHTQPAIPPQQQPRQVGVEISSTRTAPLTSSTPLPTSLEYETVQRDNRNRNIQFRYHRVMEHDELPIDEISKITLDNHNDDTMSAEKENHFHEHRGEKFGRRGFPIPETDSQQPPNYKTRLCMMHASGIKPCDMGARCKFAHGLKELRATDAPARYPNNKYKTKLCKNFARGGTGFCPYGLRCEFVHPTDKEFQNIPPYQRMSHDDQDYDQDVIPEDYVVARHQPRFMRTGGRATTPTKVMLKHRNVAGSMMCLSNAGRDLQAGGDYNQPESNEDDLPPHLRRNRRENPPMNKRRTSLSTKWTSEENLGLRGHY
* = called active by the depositor; . = no result shown. In the library only some 1.4% were active in any assay of this set; here they are far more common.

SMILES	Bcl-xL primary	EBV gp42 block	E coli Lon inh	MCL1-BIM inh	GLD-1 TGE inh	MEX-5 binding
Cc1ccc(N2C(=O)c3cccc4c([N+](=O)[O-])ccc(c34)C2=O)c2cccnc12	17.3	9.1	9.1	18.7	13.1	-3.8
C/C(=N/OC(=O)c1c(-c2c(Cl)cccc2Cl)noc1C)c1cnccn1	-0.2	55.1*	-2.4	-3.3	8.3	1.7
C/C(=N\NC(=O)C1(C)NC(C)(C)Cc2ccccc21)c1ccccc1 (centres undefined)	2.0	-7.3	-3.8	1.4	1.3	0.2
O=C(CN1c2cccc3cccc(c23)S1(=O)=O)NCc1ccc(F)cc1	.	.	-12.7	.	1.5	.
Cc1nnc(NC(=O)CSc2nccn2-c2ccc(F)cc2)s1	0.1	0.5	-1.1	6.9	-1.3	2.2
CCOc1ccc2[nH]c(SCC(=O)OC)c([N+](=O)[O-])c2c1	38.7*	27.8	3.1	36.5	30.1	-0.3
Cc1cccc(/C=C(\C#N)C(=O)Nc2ccccn2)c1	36.5*	.	-4.2	34.6	24.9	-18.7
CC(=O)Oc1ccc(C2OC(=O)c3ccccc3N2C(C)=O)cc1 (centres undefined)	3.2	-10.8	-2.6	-0.2	-0.4	-0.5
CCOC(=O)/C(=C/c1ccc(N2CCC(c3ccccc3)=N2)cc1)C(C)=O	.	156.1*	-79.8	.	.	-33.5*
COC(=O)COc1ccc2c(c1)O/C(=C\c1ccco1)C2=O	75.5*	.	-15.5	0.2	-3.9	-0.2
CC(C)CN(C(=O)Cn1ccccc1=O)C1CCS(=O)(=O)C1 (centres undefined)	4.9	.	-13.0	2.8	0.7	.
CCCn1c(=NC(=O)c2ccncc2)c(C#N)cc2c(=O)n3cccc(C)c3nc21	.	.	-0.3	.	.	.
CN(C)c1ccc(/C=C/c2cccc[n+]2[O-])cc1	30.9*	-22.0	-64.2	18.7	-2.4	2.2
CCOC(=O)[C@H]1[C@H]2COc3ccc(Cl)cc3[C@@H]2N2C(=O)c3ccc(Cl)cc3NC(=O)[C@@]12C	7.5	.	4.3	-0.4	-5.4	.
OCCC1CN(Cc2cn[nH]c2C2CCCCC2)CCN1C1CCCC1 (centres undefined)	8.5	-5.9	4.7	1.3	5.6	0.0
CN1CCN(c2cc(N3CCN(C(=O)c4ccco4)CC3)c3c4c(onc24)-c2ccccc2C3=O)CC1	37.2*	.	7.1	43.4*	5.7	23.5
Cc1nc(-c2ccc(O)c(O)c2)cs1	23.0	-47.3	0.0	32.5	4.0	-51.2*
COC(=O)CCC(=O)OC1(C)C(=O)C2=CN(C3CCCC3)C(c3ccc(OC)cc3)=CC2=C(Br)C1=O (centres undefined)	33.9*	19.9	0.5	28.8	21.8	-0.5
O=C(CN1C(=O)COc2ccccc2C1=O)c1ccc2c(c1)OCCO2	5.2	.	-14.1	5.6	2.2	2.0
OCc1cccc[n+]1Cc1ccccc1	0.5	.	-0.5	-4.5	-8.3	-0.6
CC(C)(C)N1C(=O)Cc2c1nc(N)c1c(N)nc(N3CCCCC3CO)c(C#N)c21 (centres undefined)	29.7	-6.9	49.7*	56.4*	11.8	-3.2
Cc1cc(O)c2c(c1O)C(=O)[C@]13C(=C2O)C(=O)[C@@H]2[C@@H](O)[C@H]1[C@@H]1[C@H](O)[C@H]3C(=O)C3=C(O)c4c(O)cc(C)c(O)c4C(=O)[C@]312	.	.	26.9*	.	29.8	.
CC12CCC(=O)N1C(C(=O)OCC(=O)Nc1sccc1C#N)CS2 (centres undefined)	40.2*	2.3	0.4	35.4	22.0	-12.6
CCOC(=O)N1CCN(c2nc3ccccc3nc2C(C#N)S(=O)(=O)c2ccc(C)cc2)CC1 (centres undefined)	14.8	5.3	2.8	18.2	7.2	-34.9*
Cc1ccc(C)c(-c2cc(C(=O)NC3CC3)c3ccccc3n2)c1	.	.	-8.2	.	.	.
Nc1c2ccccc2nc2ccccc12	2.8	-11.2	-0.7	-1.6	4.7	1.0
CN1CCc2c(sc(/N=C/c3ccco3)c2C(N)=O)C1	46.5*	-20.4	-1.8	45.6*	8.3	-9.9
Cc1ccc(NS(=O)(=O)c2ccc3c(c2)NC(=O)CCS3)c(C)c1	4.7	.	1.8	-5.3	0.6	-0.8
Cc1sc2nc3ccc(NCc4ccco4)nn3c(=O)c2c1C	34.5*	10.6	7.2	29.3	10.1	.

Screening data as filed in PubChem BioAssay.
